The record followed here is ChEMBL document CHEMBL3988442, “University of Dundee, Small-Polar-MMV Screening Library” (2021).

In all, about 48,000 compounds went through this assay and about 13,000 (27%) showed an effect of 50% or more. The list shows a part of the results.

For this assay, the system named is Wolbachia pipientis. The experiment in a line: Anti-Wolbachia Cell-Based Screen. In kind it is functional. Further details: scale not given: in the data most compounds retested in dose-response had high values. The following applies: 5 µM.
`CC(C)NC(=O)[C@@H]1Cc2[nH]cnc2CN1CCCc1ccccc1`: the “Percent Effect” value is -2.135%. For `CC(C)(C)NC(=O)NC(=O)CNC(C)(C)c1ccc2c(c1)OCCO2` the value was 3.102%; for `COCCN1CCC2(CCC1=O)CN(c1ccnc(SC)n1)CCN2C` (stereo not given), 3.783%; for `O=C(NCc1cc2n(n1)CCCNC2)C1(c2ccccc2)CCCCC1`, 0.555%. For `CC(=O)Nc1ccc(CNC(=O)CNCc2sc(C)nc2C)cc1` the value was -27.38%. As for `Cc1nc(CCN(C)C(=O)CN2CCCCCC2)no1`, the figure is 5.465%.

Consider `CCc1ncnc(N2CCOCC2C2CC2)c1F` (stereo not given), for which the “Percent Effect” value was found to be 106.4%. Regarding `O=C([C@@H]1C[C@@H]2CCN(C3CCOCC3)C[C@@H]2O1)N1CCOCC1`, the “Percent Effect” value was 114%.

`Cc1noc(C)c1CN(C)C(=O)NC(C)c1cccs1` (stereo not given): the “Percent Effect” value was determined as -8.281%. In the case of `CC(Cc1cccc(F)c1)C(=O)NS(=O)(=O)c1cnn(C)c1` (stereo not given), the “Percent Effect” value worked out at -18.57%. For `CO[C@H]1[C@@H]2CC[C@H]1CN(c1nc(C)nc3sccc13)C2` the value was 2.93%; for `O=C([C@H]1COC[C@H]2CN(CC3CCC3)C[C@H]21)N1CCOCC1`, -17.46%. As for `O=C(COC1CCCC1)N1CC[C@H]2OCC[C@@]2(COCC2CC2)C1`, the figure is 5.898%. As for `CCO[C@H]1CC[C@H]2[C@H]1OCCN2C(=O)CC1=CCCCC1`, the figure is 80.53%; as for `CNC(=O)[C@@]12CCC3(CCN(C(C)=O)CC3)[C@@H]1CN(S(C)(=O)=O)C2`, -0.1611%; as for `Cc1noc(C)c1CN(C)CC1CC(C2CCCCC2)=NO1` (stereo not given), 7.193%. `COCCN1CCc2ncnc(NC3CC3)c2CC1`: the “Percent Effect” value was determined as 94.73%.

For the molecule `Cc1cccc2c(=O)n(C(C)Cc3cccnc3)cnc12` (stereo not given), the “Percent Effect” value is given as 5.15%. As for `Cc1csc([C@@H]2C[C@@H]3CCN(C(=O)c4ccnnc4)C[C@H]3O2)n1`, the figure is -12.9%. As for `CN(C)C(=O)NC[C@H]1OC[C@@H]2CCN(Cc3ccoc3)C[C@@H]21`, the figure is -34.99%. As for `O=C(CCc1ccccn1)N1CCSC2(CCCCC2)C1`, the figure is -3.003%; as for `CC(C)(NCC(=O)NCCC#N)c1ccc2c(c1)OCCO2`, 4.777%; as for `O[C@@H]1C[C@@H](c2nc(-c3ccccc3)no2)N(C2CCOCC2)C1`, -15.45%. With `Cc1noc([C@H]2C[C@@H]3CCN(CC4CC4)C[C@H]3O2)n1.O=C(O)C(F)(F)F`, the “Percent Effect” value is reported as 1.445%. As for `O=S(=O)(NCCNc1ccc(-n2cccc2)nn1)c1cccs1`, the figure is 19%; as for `NC(=O)COCCNC(=O)Nc1sc2ccccc2c1Cl`, 6.222%; as for `COc1ccc(C(=O)O)c(OCC(=O)NC(C)c2ccccc2)c1` (stereo not given), -11.95%.

With `Cc1c(NC(=O)CN2CCC(Oc3cnccn3)CC2)cnn1C`, the “Percent Effect” value stood at 146%. For `CC(=O)N(C)c1nc(CN2CCN(c3nccs3)CC2)cs1` the value was -57.57%; for `O=S(=O)(CC1CC1)c1ncc(CN2CCOCC2)n1CC1CCCO1` (stereo not given), 1.621%. Consider `CN1CCN(Cc2cnc3n2CCN(C(=O)c2cscn2)C3)CC1`, for which the “Percent Effect” value is listed as 22%. As for `Cc1nc(N)ncc1C(=O)N1CCCC(CCc2ccccc2F)C1` (stereo not given), the figure is 102.1%. As for `Cc1cc(N2CCCC2c2nnc3n2CCCCC3)nc(N)n1` (stereo not given), the figure is 170%; as for `CC1=C(C(=O)NCc2cccnc2-n2cnc3ccccc32)OCCO1`, -15.12%; as for `CCCC(=O)N1CC[C@@H]2[C@H](CC1)N(Cc1cccc(C)n1)CCS2(=O)=O.O=C(O)C(F)(F)F`, 0.2499%. For `CN(Cc1ccccc1)C(=O)CN1CCCC1c1cnn(C)c1` (stereo not given) the value was -36.94%.

Take `CC(=O)N1CCN([C@@H]2CC[C@@H](NC(=O)c3ccc(C)nc3)[C@H]2O)CC1`: the “Percent Effect” value is given as 126.1%. As for `CC(C)(C)c1coc([C@@H]2COCCN2Cc2c[nH]c3ccccc23)n1`, the figure is -5.354%. For `CCn1c(C)nnc1SCCNC(=O)Cn1cnc2ccccc2c1=O` the value was 1.964%. For `COCc1nc(N2CCC(CCO)CC2)c2cnn(C)c2n1` the value was -4.999%; for `O=c1c(-c2ccnc(N3CCCC[C@@H]3CO)n2)cnc2sccn12`, 125.6%; for `CCCC(=O)N1CCC(c2cc3cccnc3c(O)n2)CC1`, 125.1%. `O=C(NC[C@]1(O)CCN(Cc2ccccc2F)C[C@H]1O)c1c[nH]cn1`: the “Percent Effect” value turned out to be 105%. As for `CN(Cc1ccco1)Cc1ccccc1CNC(=O)c1cnc[nH]1`, the figure is -12.45%; as for `COc1ccc(C)cc1-n1cnnc1C1CCCN(C)C1` (stereo not given), 8.034%. As for `Cc1occc1C(=O)NCCOc1ccc(C(F)(F)F)cn1`, the figure is -9.163%; as for `COCCNC(=O)c1sc2ccccc2c1C1CCC(CN)CC1.Cl` (stereo not given), 140.8%; as for `Cc1nn(C)c(C)c1C1CCCN1CCCc1nc2ccccc2o1` (stereo not given), 0.8066%. On to `Nc1ncncc1-c1noc([C@@H]2CCCN2CCCc2ccccc2)n1`, for which the “Percent Effect” value is given as 5.428%. As for `CN(Cc1cccnc1)c1nccc(N2CCN[C@H]3CS(=O)(=O)C[C@H]32)n1`, the figure is -2.359%. For `Cc1n[nH]c(C)c1CN1CC[C@@H]2[C@@H](CCC(=O)N2CCc2c[nH]cn2)C1` the value was -6.371%. As for `COc1c(CNC2CCN(c3ncccn3)CC2)c(C(C)C)nn1C`, the figure is -7.484%; as for `CC1CCCCN1c1nc2c(c(=O)[nH]1)CCN(Cc1ccc(O)cc1)C2` (stereo not given), 108.9%; as for `N[C@H]1CN(C(=O)c2ccc3[nH]c(CO)nc3c2)C[C@@H]1c1ccccc1`, 103.3%.

Take `CSc1ncccc1C(=O)N(C)C(C)Cc1ccccn1` (stereo not given): the “Percent Effect” value turned out to be 1.339%. As for `CC(=O)N1[C@H](Cn2cncn2)C[C@@H]2CN(Cc3cccnc3)CC[C@@H]21.O=C(O)C(F)(F)F.O=C(O)C(F)(F)F`, the figure is -6.622%; as for `COCCN1CCCCC12CC(=O)N(c1cccc(C#N)c1)C2.O=C(O)C(F)(F)F` (stereo not given), 96.19%; as for `O=C([C@H]1COC[C@H]2CN(C3CCCC3)C[C@H]21)N1CCOCC1`, -18.92%. As for `COC[C@@H]1CCC[C@@]12CN(C(=O)N1CCCC1)CCO2`, the figure is 87.5%. For `CC(=O)N[C@@H]1CN(C(=O)c2cnccn2)C[C@H]1c1ccc(C)cc1` the value was 4.61%. As for `Cc1cc(C2CCCN2CCCS(=O)(=O)c2ccccc2)no1` (stereo not given), the “Percent Effect” value was found to be -10.32%.

Take `COCC(=O)N1CCCC2(CCN(CCN3CCCC3)CC2)C1.O=C(O)C(F)(F)F.O=C(O)C(F)(F)F`: the “Percent Effect” value is reported as 18.87%. As for `O=C1CNCC(C(=O)N2CC(Oc3ccccc3Cl)C2)N1` (stereo not given), the figure is -5.2%; as for `O=C(NC1CC1)[C@@H]1CCO[C@@H]2CCN(CC3CCC3)C[C@H]21.O=C(O)C(F)(F)F`, -19.72%; as for `CN(C)C(=O)COC1COC2(CCN(CC3CCOCC3)CC2)C1.O=C(O)C(F)(F)F` (stereo not given), 121.3%.

Consider `O=C1CCN(C(=O)NCCCc2ccc(Cl)cc2Cl)CCN1`, for which the “Percent Effect” value turned out to be 108.4%.

Consider `O=C(O)C(F)(F)F.O=C([C@@H]1C[C@@H]2CCN(C3CCOCC3)C[C@@H]2O1)N1CCCC1`, for which the “Percent Effect” value came out at 130.2%. As for `COC[C@@]12CCC[C@@H]1CN(C(=O)COC1CCCC1)C2`, the figure is 116%; as for `Cc1nccn1C1CCCN(C(=O)Cn2ccc(=O)n(C)c2=O)C1` (stereo not given), -5.053%; as for `O=C(O)C(F)(F)F.O=S(=O)(N[C@@H]1CCO[C@]2(CCN(CC3CCOCC3)C2)C1)C1CC1`, -3.129%.
